This passage reports Potency, outcome and activation results from PubChem BioAssay (NCATS).

Each structure is given as a SMILES string. Values joined by “and” are separate entries in the source; they are usually repeats but may differ in a detail not shown here. Equal entries are not always repeated. Records with an inconclusive call do not appear. Some structures have more than one record in an assay (separate samples or runs), and their calls can disagree. Active and inactive are the calls of the source. Unless noted, calls come from the whole dose curve; as a rule, active = well fitted curve in the direction sought with a large enough effect; inconclusive = small, poorly fitted or top-dose-only effect, or another doubt; inactive = no such curve, though single readings can be large; an effect the other way counts as inactive or inconclusive.

A short description of assay [1]: qHTS Assay for Identification of Small Molecule Antagonists for NFkB Signaling Pathway (AID 895; active = well fitted inhibition curve with a large enough effect in the signal ratio, with a control signal flat, not every such curve was filed as active; the % refers to the signal ratio; note: potency is the fitted concentration of half-maximal effect). The method, boiled down:
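NFkB-bla ME-180 cervical carcinoma cells with beta-lactamase reporter under NFkB response element; compounds added, then TNF alpha at 10 pM final (EC50), 5 h at 37 C. LiveBLAzer substrate 2 h, room temperature; emission 460/530 nm at 405 nm excitation.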

For assay [2], the target named is Cytochrome P450 2C19 (Homo sapiens) (UniProt P33261). Kind of assay: qHTS Assay for Inhibitors and Substrates of Cytochrome P450 2C19 (AID 899). Note: nearly all actives have a fitted effect of over 60% in size. Note: potency is the fitted concentration of half-maximal effect. The method, boiled down:
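In 50mM KPO4, the reaction held 5nM enzyme and KM-level (10uM) Luciferin-H EGE; it ran 60 min at 37C after NADPH regeneration and a 10 min compound preincubation. Luminescence values were scaled to 57uM ketoconazole as complete inhibition.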

The target in assay [3] is Muscarinic acetylcholine receptor M1 (Rattus norvegicus) (UniProt P08482). Kind of assay: qHTS Assay for Antagonists of Acetylcholine Muscarinic M1 Receptor: Measurement of IP-One Response (AID 944). Note: nearly all actives have a fitted effect of over 75% in size. Put shortly: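 Steps: plate transfected CHO-M1 cells overnight; add test compound, 10 min; add carbachol (200 nM, EC80) in stimulation buffer with LiCl; incubate 30 min; add labelled IP1 tracer and anti-IP1 antibody in lysis buffer; read HTRF after 10 min.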
(In general: qHTS replaces the single test concentration by a dilution series.)

Assay [4] concerns the target Pyruvate kinase (Leishmania mexicana) (UniProt Q27686). Kind of assay: qHTS Validation Assay for Inhibitors of Leishmania Mexicana Pyruvate Kinase (AID 945).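 Note: 0% = DMSO only neutral control wells.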 The method, boiled down: (§1)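 The enzyme is a highly purified E451W mutant of LmPYK used at 0.2 nM. It converts 0.5 mM PEP and 0.1 mM ADP over 1 h at room temperature; product ATP is quantified by luciferase luminescence relative to DMSO controls.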

For assay [5], the target named is Pyruvate kinase PKM (Homo sapiens) (UniProt P14618). Kind of assay: qHTS Assay for Activators of Human Muscle Pyruvate Kinase (AID 954; active = well fitted curve in the direction sought with a large enough effect, not every such curve was filed as active;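 note: 0% = uninhibited enzyme and -100% = no enzyme or full thiadiazolimine inhibition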). Put shortly:
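Human PKM2 activity is measured as ATP generation, detected by luciferase-coupled luminescence. The enzyme (0.1 nM) acts on 0.5 mM PEP and 0.1 mM ADP for 1 h at ambient temperature; data are normalized to uninhibited and full-inhibition wells.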

A short description of assay [6]: qHTS Assay for Identification of Small Molecule Agonists for Thrombopoietin (TPO) Signaling Pathway (AID 917). Note: % is set by controls: 0 for no effect and ±100 for the full control effect. The method, boiled down: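 Luminescence from a Glycoprotein IIb promoter–driven luciferase reporter served as read-out in murine Ba/F3 cells carrying the human TPO receptor. Cells, deprived of IL-3 overnight, received compounds with 26 pM TPO and were incubated 24 hrs at 37 C.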

Assay [7] addresses Muscarinic acetylcholine receptor M1 (Rattus norvegicus) (UniProt P08482). Kind of assay: qHTS Assay for Antagonists of Acetylcholine Muscarinic M1 Receptor: Kinetic Measurement of Intracellular Calcium Response (AID 943).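 Note: Fluo-4 calcium signal as peak divided by basal fluorescence over 4 min; series mostly up to about 35 µM; nearly all actives have a fitted effect of over 75% in size.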 The method, boiled down: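 Intracellular calcium flux, recorded with Fluo-4 in a kinetic plate reader, served as signal; the response to carbachol at EC80 (100 nM final) was taken as maximal over minimal fluorescence after a 10 min compound pre-incubation in rat M1-CHO cells.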

Assay [8] is described as follows: Confirmation and Secondary Assay for Modulators of Hemoglobin Beta Chain Splicing at IVS2 654 locus (AID 910).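 Note: per-well total GFP intensity by laser scanning cytometry after 2-day treatment; % of control where 0% means no effect.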 Put shortly: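 HeLa cells stably carrying EGFP interrupted by mutant beta-globin IVS2-654 intron (CMV-driven) were treated with compound for 2 days at 37C; corrected splicing was scored as total peak GFP intensity per well (488 nm excitation, 500-520 nm emission).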

Assay [9] is described as follows: Confirmation and Secondary Assay for Modulators of Hemoglobin Beta Chain Splicing at IVS2 705 locus (AID 930).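 Note: HeLa cells stably expressing the EGFP-705 splicing reporter; GFP fluorescence per well restored by corrected splicing of the IVS2-705 intron in EGFP; series mostly up to about 46 µM; % of control where 0% means no effect.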 Put shortly:
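Splice-correction reporter: EGFP cDNA split by beta-globin intron 2 bearing the 705 mutation, stably in HeLa. Compound incubation 2 days, 37C; fluorescent objects 5-250 µm summed per well.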

Assay [10] concerns the target Pyruvate kinase (Leishmania mexicana) (UniProt Q27686). Kind of assay: qHTS Validation Assay for Activators of Leishmania Mexicana Pyruvate Kinase (AID 959). Put shortly: as §1
Assay [11] is described as follows: qHTS Assay for Identification of Small Molecule Agonists for Hypoxia Response Element Signaling Pathway (AID 914; active = well fitted activation curve with a large enough effect in the signal ratio, with a control signal flat, not every such curve was filed as active; the % refers to the signal ratio; note: % of control where 0% means no effect). To be noted: ME-180 (cervical carcinoma) HRE-bla reporter, beta-lactamase ratio, CoCl2, 17 h; activation: stronger effect = higher value. Put shortly: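 Cells were plated overnight, pin-dosed with compound in a titration series, co-stimulated with EC50 CoCl2 and incubated 17 hours at 37 degrees Celsius. CCF4 substrate was then loaded, and AC50 values came from the 460nm/530nm ratio.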

Assay [12] is described as follows: qHTS Assay for Identification of Small Molecule Antagonists for Thrombopoietin (TPO) Signaling Pathway (AID 918). Note: potency is the fitted concentration of half-maximal effect; nearly all actives have a fitted effect of over 60% in size. To be noted: TPO-dependent cell signaling reporter, antagonist mode. Put shortly: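 First, Ba/F3 reporter cells expressing human TPO receptor were held overnight without IL-3. Next, compound and 26 pM TPO were added. After 24 hrs incubation at 37 C, luciferase luminescence under the Glycoprotein IIb promoter was recorded.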

Assay [13] addresses Pyruvate kinase PKM (Homo sapiens) (UniProt P14618). Kind of assay: qHTS Assay for Inhibitors of Human Muscle Pyruvate Kinase (AID 958). The method, boiled down:
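Compound pinned into substrate mix (0.5 mM PEP, 0.1 mM ADP), then 0.1 nM PKM2 added; 1 h, RT. Stop/detection luciferase reagent added, luminescence read. Normalized to no-inhibition and no-enzyme or reference-inhibitor controls.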

Chain of Muscarinic acetylcholine receptor M1 (Rattus norvegicus) (P08482 whole entry, looked up): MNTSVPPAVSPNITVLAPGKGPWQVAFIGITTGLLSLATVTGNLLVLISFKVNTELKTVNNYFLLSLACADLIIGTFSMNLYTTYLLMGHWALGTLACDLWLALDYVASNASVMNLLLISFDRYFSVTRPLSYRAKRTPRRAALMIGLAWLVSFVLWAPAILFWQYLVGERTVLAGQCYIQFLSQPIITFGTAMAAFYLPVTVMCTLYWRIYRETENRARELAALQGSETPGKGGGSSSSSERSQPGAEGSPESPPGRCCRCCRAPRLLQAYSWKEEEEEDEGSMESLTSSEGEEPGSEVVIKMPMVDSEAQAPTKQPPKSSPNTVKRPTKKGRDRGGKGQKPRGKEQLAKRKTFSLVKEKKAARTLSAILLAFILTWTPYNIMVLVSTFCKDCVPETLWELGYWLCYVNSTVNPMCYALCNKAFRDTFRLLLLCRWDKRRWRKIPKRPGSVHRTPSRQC
Chain of Pyruvate kinase (Leishmania mexicana) (Q27686 2-499 E452W): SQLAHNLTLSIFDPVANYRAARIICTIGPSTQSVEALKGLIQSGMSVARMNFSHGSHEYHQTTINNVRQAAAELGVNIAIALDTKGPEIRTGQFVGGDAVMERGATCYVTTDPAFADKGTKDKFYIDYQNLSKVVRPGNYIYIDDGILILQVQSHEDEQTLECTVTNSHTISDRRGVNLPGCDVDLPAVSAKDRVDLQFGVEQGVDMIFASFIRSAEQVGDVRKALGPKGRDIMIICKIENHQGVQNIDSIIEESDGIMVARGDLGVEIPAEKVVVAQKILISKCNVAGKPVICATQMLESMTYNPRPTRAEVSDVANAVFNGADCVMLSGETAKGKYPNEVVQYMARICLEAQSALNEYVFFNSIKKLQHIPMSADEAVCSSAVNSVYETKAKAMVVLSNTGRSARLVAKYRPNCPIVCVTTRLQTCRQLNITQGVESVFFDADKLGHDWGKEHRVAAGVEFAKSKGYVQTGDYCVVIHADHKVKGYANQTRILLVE
Chain of Cytochrome P450 2C19 (Homo sapiens) (P33261 whole entry, looked up): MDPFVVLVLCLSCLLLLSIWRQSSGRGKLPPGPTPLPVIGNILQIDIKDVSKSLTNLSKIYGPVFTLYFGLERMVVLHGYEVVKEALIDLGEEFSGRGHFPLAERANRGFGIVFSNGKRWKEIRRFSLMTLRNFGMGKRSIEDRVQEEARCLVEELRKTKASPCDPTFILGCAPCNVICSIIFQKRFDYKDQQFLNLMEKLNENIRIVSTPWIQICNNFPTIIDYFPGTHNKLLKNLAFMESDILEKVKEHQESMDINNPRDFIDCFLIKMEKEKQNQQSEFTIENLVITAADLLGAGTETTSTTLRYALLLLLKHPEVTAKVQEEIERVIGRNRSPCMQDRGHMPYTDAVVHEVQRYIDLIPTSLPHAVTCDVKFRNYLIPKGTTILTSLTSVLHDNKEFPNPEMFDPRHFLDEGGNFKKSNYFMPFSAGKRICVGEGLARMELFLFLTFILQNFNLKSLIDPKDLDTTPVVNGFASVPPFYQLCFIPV
Chain of Pyruvate kinase PKM (Homo sapiens) (P14618 whole entry, looked up): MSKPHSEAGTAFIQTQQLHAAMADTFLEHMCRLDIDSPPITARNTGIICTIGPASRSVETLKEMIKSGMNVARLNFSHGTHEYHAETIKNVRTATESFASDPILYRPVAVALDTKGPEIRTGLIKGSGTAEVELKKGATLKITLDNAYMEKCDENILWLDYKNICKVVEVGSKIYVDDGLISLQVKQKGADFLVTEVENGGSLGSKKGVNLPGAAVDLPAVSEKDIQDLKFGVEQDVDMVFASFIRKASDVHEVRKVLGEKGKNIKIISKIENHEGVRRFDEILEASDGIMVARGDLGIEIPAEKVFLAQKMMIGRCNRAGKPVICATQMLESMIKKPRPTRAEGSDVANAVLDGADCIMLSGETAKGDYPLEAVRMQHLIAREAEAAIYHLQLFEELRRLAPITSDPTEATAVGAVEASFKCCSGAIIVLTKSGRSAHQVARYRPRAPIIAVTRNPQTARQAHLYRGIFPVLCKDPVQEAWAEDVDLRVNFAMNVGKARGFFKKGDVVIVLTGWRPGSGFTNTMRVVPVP

For `NCCCNCCCCNCCCN`, the Potency entry in assay [1], in assay [3] and in assay [4] was “inactive” each time. Further, in [2], the Potency entry is “inactive and 7.94 µM (active)”. In addition, the molecule was called inactive in assay [5].

Turning to `CNc1cc(NS(=O)(=O)c2ccc(N)cc2)nc(NC)n1`, the Potency result in [1], in assay [2], in [6], in assay [7] and in assay [4] was “inactive” in each case. Besides, the call in assay [5] was inactive.

As to `O=[N+]([O-])c1cccc2cn[nH]c12`, the Potency entry in [1], in assay [2], in assay [8], in assay [6], in assay [3] and in assay [4] was “inactive” in each case. Moreover, the molecule was classed as inactive in assay [9] and in assay [5].

Turning to `N[C@H](C(=O)O)[C@H](O)C(=O)O`, the Potency entry in assay [1], in [6], in assay [7], in [3] and in [4] was “inactive” each time. The result in assay [5] was inactive.

In the case of `COc1ccc(-c2ccc(N)[n+](CCCC(=O)O)n2)cc1`, the Potency entry in assay [1], in assay [6], in [7], in assay [3] and in [4] was “inactive” in each case. Further, in assay [5], the outcome was inactive.

As for `Cc1nc(N=Nc2ccc(C(=O)O)cc2)c(COP(=O)(O)O)c(C=O)c1O`, the Potency entry in [1], in assay [2], in assay [6], in [7], in assay [3] and in assay [4] was “inactive” each time. Moreover, the molecule was classed as inactive in [5]. Besides, in assay [10], the Potency was 5.01 µM (active).

In the case of `CNCCNS(=O)(=O)c1cccc2cnccc12`, the Potency in [1] is 10 µM (active). Moreover, the Potency result in assay [6], in [7], in [3] and in [4] was “inactive” in each case. Also, the result in assay [5] was inactive.

Regarding `CC(=O)NCCc1c[nH]c2ccc(O)cc12`, the Potency entry in [1], in [8], in assay [6], in assay [7], in [3] and in assay [4] was “inactive” throughout. Besides, the molecule was called inactive in [9] and in [5].

With `CCN1C(=O)C=CC1=O`, the Potency result in [1], in assay [7], in assay [3] and in assay [4] was “inactive” each time. Moreover, in assay [11], the activation is 23.4% (inactive). Further, the Potency in assay [12] was 1.58 µM (active). Further, in assay [5], the outcome was inactive.

Turning to `CSC(=N)N`, the Potency entry in [1], in assay [6], in assay [7], in [3] and in [4] was “inactive” throughout. Also, in assay [2], the Potency is 0.631 µM (active). In addition, the molecule was called inactive in [5].

With `CC[C@H](NC(=O)c1c(C)c(-c2ccccc2)nc2ccccc12)c1ccccc1`, the Potency in assay [1] is 12.6 µM (active); in assay [2] it was 25.1 µM (active). In addition, the Potency result in [6], in assay [3] and in [4] was “inactive” throughout. For the same molecule, the outcome in assay [5] was inactive.

Turning to `NC/C=C\C(=O)O`, the Potency entry in assay [1], in [2], in [8], in [6], in assay [7] and in assay [3] was “inactive” throughout. In addition, in assay [4], the Potency entry was “inactive”. The result in assay [9] and in assay [5] was inactive.

With `C/C(=C\c1ccc(C(=O)O)cc1)c1ccc2c(c1)C(C)(C)CCC2(C)C`, the Potency in [1] was 10 µM (active). In addition, the activation in assay [11] was -65.3% (inactive). Also, the Potency entry in assay [3] and in assay [4] was “inactive” each time. The outcome in assay [5] was inactive.

`O=C(O)C1=CC(=C(c2ccc(O)c(C(=O)O)c2)c2ccc(O)c(C(=O)O)c2)C=CC1=O`: the Potency result in assay [1], in assay [8], in assay [7], in [3], in assay [4] and in assay [13] was “inactive” each time. For the same molecule, the result in [9] was inactive.

Regarding `N[C@H](C(=O)O)c1cc(O)cc(O)c1`, the Potency entry in assay [1], in [2], in [6], in [7], in assay [3] and in [4] was “inactive” in each case. For the same molecule, the molecule was called inactive in assay [5].
